Screening results as filed in PubChem BioAssay.
This is a sample that favours compounds with a hit; in the whole collection about 3.1% have one here.
p53null 32C tox – kills p53 null cells at the permissive temperature; H1299-neo p53 null cells, ATP luminescence, 24 h, 32C; Potency, µM (doses to about 46.1 µM), most hits filed as cytotoxic; 55,000 tested, 0.62% active; further: nearly all actives have a fitted effect of over 55% in size
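Luminescent ATP readout gave cell viability of p53-null H1299-neo cells after a 24 h compound exposure at the permissive 32C. Titrations ran up to 46 uM, and AC50s were fitted with the standard Hill equation.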
p53null 39C kill – p53 null cell cytotoxicity, nonpermissive temperature; Potency, µM (titrated, usually from 46.1 µM), actives largely listed as cytotoxic; 55,000 tested, 0.97% active; H1299 p53-null (neo) cells, 39C, ATPlite viability, 24 h; further: nearly all actives have a fitted effect of over 50% in size
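ATP-luminescence viability readout (ATPlite, 20 min RT) after 24 hr compound treatment at 39C of H1299-neo or H1299-p53A138V cells; titration up to 46 uM; normalized to DMSO and 100 uM tamoxifen; Hill-fit AC50.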
SKOV3 invasion – inhibitors of ovarian cancer cell adhesion and invasion in omental model | SKOV3ip1-GFP adhesion/invasion on 3D omental model, fluorescence | 46,000 tested, 0.1% active | Potency, µM (top dose mostly 45.8 µM), actives largely listed as inhibitors | AID 1963576; further: nearly all actives have a fitted effect of over 65% in size
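qHTS, 4-pt dose (0.36-46 umol/L); SKOV3ip1-GFP, 1,200 cells/well, no FBS; primary omental fibroblast/mesothelial co-culture 48 h pre-grown; 2 h RT + 16 h 37 C; PBS wash, 4% PFA; GFP count 488/509 nm.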
S16 F2sN tox – S16 Schwann cell cytotoxicity; Potency, µM (series often up to 57.5 µM), usual class: cytotoxic; 43,000 tested, 0.48% active; S16 Pmp22-F2sN Schwann cells viability, CellTiter-Glo, 24 h; AID 1508642; further: nearly all actives have a fitted effect of over 65% in size
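CellTiter-Glo counter-screen, qHTS, 1536-well. Cells: S16(c9) Pmp22-F2sN, 500-1,000/well in DMEM + 10% FBS. Cpd 23 nL pin transfer, 24 h, 37C/5% CO2. Read: luminescence, CCD imager.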
PMP22 txn prim – modulates PMP22 transcription in S16 Schwann cells. S16 Pmp22-F2sN Schwann cells (luciferase reporters placed in the Pmp22 gene), FLuc/NLuc coincidence luminescence, 24 h. Potency, µM (series often up to 57.5 µM), usual class: inhibitors. 43,000 tested, 2% active; active means clear falling dose curves in both reporters; inconclusive means both reporters move, but less clearly or upward; inactive means either reporter flat; the % is the NLuc reporter signal
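Luminescent read-out of sequential FLuc and NLuc signals from a reporter embedded in the Pmp22 3' UTR of S16 Schwann cells, taken after 24 h compound exposure at 37C; compounds reducing both signals score as inhibitors of expression.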
mTORC1 inh – inhibitors of mTORC1 signaling in Tsc2-/- p53-/- MEF cells; Tsc2-/- p53-/- MEF, phospho-rpS6 immunofluorescence/PI, 24 h; Potency, µM (titrated, usually from 38.3 µM), actives largely listed as inhibitors; 44,000 tested, 0.78% active; AID 493208; further: nearly all actives have a fitted effect of over 50% in size
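Immunofluorescence of rpS6 phosphorylation in Tsc2-/-, p53-/- MEFs after 24 h compound exposure, normalized to propidium iodide signal. Activity is expressed as % positive cells, thresholded with 7.5 nM rapamycin.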
NLuc saturating – counter-screen for PMP22 expression modulators: NanoLuc inhibition, saturating substrate. shares compounds with PMP22 txn prim. Secreted NLuc enzyme (filtered S16 cell medium), Nano-Glo luminescence. Potency, µM (doses to about 57.5 µM), hits mostly inhibitors. 690 tested, 4% active. AID 1508638
NLuc Km counter – NanoLuc inhibition at Km substrate, PMP22 artifact check; shares compounds with PMP22 txn prim; secreted NLuc enzyme, coelenterazine luminescence, Km conditions; Potency, µM (top dose mostly 57.5 µM), actives largely listed as inhibitors; 690 tested, 5% active
FLuc counter – counter-screen for PMP22 expression modulators: firefly luciferase inhibition. Potency, µM (top dose mostly 57.5 µM), usual class: inhibitors. purified P. pyralis FLuc, luminescence, 10 min. shares compounds with PMP22 txn prim. 690 tested, under 10 active. AID 1508640
Target sequence (P08659 whole entry, looked up): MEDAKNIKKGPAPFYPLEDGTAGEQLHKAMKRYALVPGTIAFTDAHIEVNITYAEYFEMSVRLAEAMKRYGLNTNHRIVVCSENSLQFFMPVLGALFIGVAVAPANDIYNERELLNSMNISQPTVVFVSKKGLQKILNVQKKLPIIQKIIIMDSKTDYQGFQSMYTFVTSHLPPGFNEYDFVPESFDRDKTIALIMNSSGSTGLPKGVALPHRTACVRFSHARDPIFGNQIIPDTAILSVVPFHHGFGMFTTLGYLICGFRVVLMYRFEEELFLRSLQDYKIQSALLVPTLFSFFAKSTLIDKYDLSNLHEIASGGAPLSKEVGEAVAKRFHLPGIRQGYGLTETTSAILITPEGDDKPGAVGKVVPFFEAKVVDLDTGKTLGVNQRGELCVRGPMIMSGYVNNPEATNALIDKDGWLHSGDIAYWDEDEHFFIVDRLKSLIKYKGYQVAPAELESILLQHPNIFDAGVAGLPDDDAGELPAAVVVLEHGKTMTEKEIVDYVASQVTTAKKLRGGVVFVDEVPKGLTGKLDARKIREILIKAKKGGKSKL
S16 F2sN tox cnf – S16 Schwann cell cytotoxicity, confirmatory | AID 1508641 | S16 Schwann cells viability, CellTiter-Glo ATP luminescence, 24 h | Potency, µM (highest dose often 57.5 µM), actives largely listed as cytotoxic | shares compounds with PMP22 txn prim | 690 tested, 7% active
PMP22 txn conf – confirmation of modulators of PMP22 gene transcription in S16 cells. 690 tested, 22% active. shares compounds with PMP22 txn prim. AID 1508646. S16 Schwann cells Pmp22-F2sN, dual luciferase, 24 h. Potency, µM (highest dose often 57.5 µM), usual class: inhibitors; active means clear falling dose curves in both reporters; inconclusive means both reporters move, but less clearly or upward; inactive means either reporter flat; the % is the FLuc reporter signal
PMP22 prot conf – rat PMP22 protein level modulation, confirmatory; shares compounds with PMP22 txn prim; S16 Schwann cells Pmp22-HiBiT, luminescence, 48 h; Potency, µM (highest dose often 27.9 µM), actives largely listed as inhibitors; 95 tested, under 10 active; AID 1508647
Target sequence (P25094 whole entry, looked up): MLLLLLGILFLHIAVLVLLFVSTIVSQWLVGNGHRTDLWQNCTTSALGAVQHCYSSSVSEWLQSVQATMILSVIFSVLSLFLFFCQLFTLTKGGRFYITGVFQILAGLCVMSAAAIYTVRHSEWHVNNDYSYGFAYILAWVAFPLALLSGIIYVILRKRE
Hits are given with their value; - = inactive; ? = inconclusive; . = no result shown. Unless noted, the call rests on the fitted dose curve; in most records, active means well fitted curve in the direction sought with a large enough effect; inconclusive means small, poorly fitted or top-dose-only effect, or another doubt; inactive means no such curve, though single readings can be large; an effect the other way counts as inactive or inconclusive.

SMILES	p53null 32C tox	p53null 39C kill	SKOV3 invasion	S16 F2sN tox	PMP22 txn prim	mTORC1 inh	NLuc saturating	NLuc Km counter	FLuc counter	S16 F2sN tox cnf	PMP22 txn conf	others
COc1ccc(-c2noc(-c3ccc(NCc4cccnc4)c([N+](=O)[O-])c3)n2)cc1OC	-	-	-	-	-	-	.	.	.	.	.
CCCN(C(=O)Cn1nc(Cc2ccncc2)c2ccccc2c1=O)c1ccccc1C	-	-	-	-	13µM	-	?	?	-	-	?
FC(F)(F)c1ccc(C=Cc2nc(COc3ccc(CCCCn4ccnn4)cc3)co2)cc1	.	.	-	.	.	.	.	.	.	.	.
Cc1cc(C)cc(NC(=O)Cn2c(=O)n(CC(=O)NCCc3ccccc3)c(=O)c3ccccc32)c1	?	?	-	-	?	-	.	.	.	.	.
CCCC1=Nc2cc(C(=O)NC3CCCCC3)ccc2Sc2ccc(C)cc21	-	-	-	-	0.897µM	-	-	-	-	-	2.89µM	PMP22 prot conf=?
O=C(NCc1ccccc1Cl)C1CCN(S(=O)(=O)c2ccc3c(c2)CCCN3C(=O)C2CCC2)CC1	-	-	-	?	8.5µM	-	-	-	-	-	-
COc1ccccc1CNC(=O)Cn1c(=O)oc2cc(S(=O)(=O)N3CCC(C)CC3)ccc21	?	-	-	?	13.3µM	-	-	-	-	-	-
COc1cc(/C=C(\C#N)c2nc3ccc(C)cc3[nH]2)ccc1OC(C)C	-	-	-	-	-	-	.	.	.	.	.
CCCCC(CC)CNC(=O)c1ccc2c(=O)n(Cc3ccc(OC)cc3)c(=O)[nH]c2c1 (configuration not stated)	-	-	-	-	12.1µM	-	-	-	-	-	?
Cc1ccc(NC(=O)CSc2nc(-c3ccco3)cc(C(F)(F)F)n2)cc1	-	-	-	-	2.15µM	?	-	-	-	-	-
Cc1ccc(C(=O)Nc2ccc(S(=O)(=O)N3CCC(c4nc5ccccc5s4)CC3)cc2)cc1	-	-	-	-	11.9µM	-	-	-	-	-	14.5µM	PMP22 prot conf=?
Cc1ccc(CNC(=O)c2nc(S(=O)(=O)Cc3ccc(C)cc3)ncc2Cl)cc1	-	?	-	?	10.1µM	-	-	-	-	-	17.3µM	PMP22 prot conf=-
Cc1nc(NC(=O)N2CCC[C@@H]2C(N)=O)sc1-c1csc(C(C)(C)C)n1	.	.	-	.	.	.	.	.	.	.	.
O=C(O)c1ccc(-c2cc3cccnc3c(-c3ccc4nonc4c3)n2)cc1	.	.	-	.	.	.	.	.	.	.	.
CC(C)c1noc(N2CCC(COc3ccc(-c4ccc(S(C)(=O)=O)cc4)nc3)CC2)n1	.	.	-	.	.	.	.	.	.	.	.
CCOc1ccc(-c2cccc(NS(=O)(=O)c3ccc(C)s3)c2)nn1	-	-	-	-	-	-	.	.	.	.	.
COc1ccc(Br)c2c1-c1nc(NC(=O)c3cccc(C)c3)sc1C2	-	-	-	-	11.3µM	-	?	-	-	-	?	PMP22 prot conf=-
CCOc1ccc(CCNC(=O)CCCn2nc(C)c3sc4ccccc4c3c2=O)cc1OCC	?	-	-	-	?	-	.	.	.	.	.
CCCC(=O)Nc1cccc(-c2nc3ncccc3o2)c1	-	-	-	.	.	-	.	.	.	.	.
CCc1ccc(S(=O)(=O)N(C(=O)c2ccncc2)c2ccc3oc(C)c(C(=O)OC)c3c2)cc1	-	-	-	?	?	?	.	.	.	.	.
O=C(O)[C@H]1O[C@H](Oc2cc3oc(-c4ccccc4)cc(=O)c3c(O)c2O)[C@H](O)[C@@H](O)[C@H]1O	.	.	-	.	.	.	.	.	.	.	.
COc1ccc(-n2nc(C(N)=O)c3c2C(=O)N(c2ccc(N4CCCCC4=O)cc2)CC3)cc1	.	.	-	.	.	.	.	.	.	.	.
O=c1[nH]c(-c2ccc(C(F)(F)F)cc2)nc2c1CSCC2	.	.	-	.	.	.	.	.	.	.	.
Cc1ccccc1Nc1c2c(nc3nncn13)CCC2	-	-	-	-	-	-	.	.	.	.	.
CCCCN1C(=O)C(O)(CC(=O)c2ccc(C)cc2C)c2cc(Br)ccc21 (configuration not stated)	-	?	?	?	?	?	.	.	.	.	.
SMILES	p53null 32C tox	p53null 39C kill	SKOV3 invasion	S16 F2sN tox	PMP22 txn prim	mTORC1 inh	NLuc saturating	NLuc Km counter	FLuc counter	S16 F2sN tox cnf	PMP22 txn conf	others
COc1ccc(S(=O)(=O)NCC(c2ccco2)S(=O)(=O)c2ccc(C)cc2)cc1C (configuration not stated)	-	-	-	?	?	-	.	.	.	.	.
CCOC(=O)N1CCN(Cc2nc3cc(NC(=O)C(C)C)ccc3n2C(C)C)CC1	-	-	-	?	6.31µM	?	-	-	-	-	-
Cc1ccc(-n2nc3c(N4CCC(C(=O)NCCC(C)C)CC4)nnc(C)c3c2C)cc1	-	?	-	-	6.21µM	-	-	-	-	-	?
CO[C@H]1C=CO[C@@]2(C)Oc3c(C)c(O)c4c(O)c(c(C=NN5CCN(C)CC5)c(O)c4c3C2=O)NC(=O)C(C)=CC=C[C@H](C)[C@H](O)[C@@H](C)[C@@H](O)[C@@H](C)[C@H](OC(C)=O)[C@H]1C	.	.	-	.	.	.	.	.	.	.	.
CCc1ccccc1NC(=O)CSc1ncc(S(=O)(=O)c2ccc(C(C)C)cc2)c(N)n1	-	-	-	-	17.9µM	-	?	-	-	-	?
COc1ccc(NC(=O)CCS(=O)(=O)c2nc(-c3cccs3)cc(C(F)(F)F)n2)cc1	?	-	?	?	7.61µM	?	-	?	-	?	11.5µM	PMP22 prot conf=-
CCC(C)NC(=O)c1cn(CC)c2ccc(S(=O)(=O)N3CCc4ccccc4C3)cc2c1=O (configuration not stated)	-	-	-	-	16.8µM	-	-	-	-	-	-
COCCCNC(=O)c1ccc(-n2c(-c3ccccc3)cc3c2CCC(C)C3)cc1 (configuration not stated)	-	-	-	-	18µM	-	-	-	-	?	2.7µM	PMP22 prot conf=-
COc1cccc(NS(=O)(=O)c2cc(-c3cnc(C4CC4)o3)ccc2C)c1	-	?	-	?	8.53µM	-	?	15.3µM	-	-	2.89µM
